Data reported in paper PMC9911399, “Two distinct binding modes provide the RNA-binding protein RbFox with extraordinary sequence specificity”.
Residue numbers refer to the chain shown, from its start. In all, about 16,000 sequences were measured (“ka relative to ugcaugu”: median about 0.096, highest 2% from about 0.35 on). The sample holds the highest values, similar sequences and a random draw of the others, so the mix is not that of the screen.

T1: RBFOX1 RRM RbFoxmut (Fox-RRM*) (Homo sapiens, UniProt Q9NWB1 109-208, R118D;E147R;N151S;E152T)
T1 sequence: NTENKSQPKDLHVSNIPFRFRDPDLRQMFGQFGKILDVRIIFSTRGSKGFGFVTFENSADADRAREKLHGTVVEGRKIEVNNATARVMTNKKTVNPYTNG

B1: AGACUAU (DNA:RNA)
RNA: GGGAGACCGGAAUUCAGAUUGUCCAGACUAUUUAAAUCCCGUCGUAGCCACCA
DNA 1: CAATCTGAATTCCGGTCTCCC
DNA 2: TGGTGGCTACGACGGGATT
B2: CGUCGCC (DNA:RNA)
RNA: B1 RNA with A25C, A27U, U29G, A30C, U31C
DNA 1: CAATCTGAATTCCGGTCTCCC
DNA 2: TGGTGGCTACGACGGGATT
B3: UCACCUC (DNA:RNA)
RNA: B1 RNA with A25U, G26C, U29C, A30U, U31C
DNA 1: CAATCTGAATTCCGGTCTCCC
DNA 2: TGGTGGCTACGACGGGATT
B4: AAAAUUC (DNA:RNA)
RNA: B1 RNA with G26A, C28A, A30U, U31C
DNA 1: CAATCTGAATTCCGGTCTCCC
DNA 2: TGGTGGCTACGACGGGATT
B5: CGAAUGG (DNA:RNA)
RNA: B1 RNA with A25C, C28A, A30G, U31G
DNA 1: CAATCTGAATTCCGGTCTCCC
DNA 2: TGGTGGCTACGACGGGATT
B6: CGUAUGG (DNA:RNA)
RNA: B1 RNA with A25C, A27U, C28A, A30G, U31G
DNA 1: CAATCTGAATTCCGGTCTCCC
DNA 2: TGGTGGCTACGACGGGATT
B7: GUAUGGU (DNA:RNA)
RNA: B1 RNA with A25G, G26U, C28U, U29G, A30G
DNA 1: CAATCTGAATTCCGGTCTCCC
DNA 2: TGGTGGCTACGACGGGATT
B8: GGUAUGG (DNA:RNA)
RNA: B1 RNA with A25G, A27U, C28A, A30G, U31G
DNA 1: CAATCTGAATTCCGGTCTCCC
DNA 2: TGGTGGCTACGACGGGATT
B9: GUAAUGG (DNA:RNA)
RNA: B1 RNA with A25G, G26U, C28A, A30G, U31G
DNA 1: CAATCTGAATTCCGGTCTCCC
DNA 2: TGGTGGCTACGACGGGATT
B10: GAAAUGG (DNA:RNA)
RNA: B1 RNA with A25G, G26A, C28A, A30G, U31G
DNA 1: CAATCTGAATTCCGGTCTCCC
DNA 2: TGGTGGCTACGACGGGATT
B11: AGAAUGG (DNA:RNA)
RNA: B1 RNA with C28A, A30G, U31G
DNA 1: CAATCTGAATTCCGGTCTCCC
DNA 2: TGGTGGCTACGACGGGATT
B12: GAAUGGG (DNA:RNA)
RNA: B1 RNA with A25G, G26A, C28U, U29G, A30G, U31G
DNA 1: CAATCTGAATTCCGGTCTCCC
DNA 2: TGGTGGCTACGACGGGATT
B13: AGAAUUG (DNA:RNA)
RNA: B1 RNA with C28A, A30U, U31G
DNA 1: CAATCTGAATTCCGGTCTCCC
DNA 2: TGGTGGCTACGACGGGATT
B14: GGAAUGG (DNA:RNA)
RNA: B1 RNA with A25G, C28A, A30G, U31G
DNA 1: CAATCTGAATTCCGGTCTCCC
DNA 2: TGGTGGCTACGACGGGATT
B15: AGAUUGG (DNA:RNA)
RNA: B1 RNA with C28U, A30G, U31G
DNA 1: CAATCTGAATTCCGGTCTCCC
DNA 2: TGGTGGCTACGACGGGATT
B16: GUUAUGG (DNA:RNA)
RNA: B1 RNA with A25G, G26U, A27U, C28A, A30G, U31G
DNA 1: CAATCTGAATTCCGGTCTCCC
DNA 2: TGGTGGCTACGACGGGATT
B17: GGGCCAA (DNA:RNA)
RNA: B1 RNA with A25G, A27G, U29C, U31A
DNA 1: CAATCTGAATTCCGGTCTCCC
DNA 2: TGGTGGCTACGACGGGATT
B18: UUCGUCU (DNA:RNA)
RNA: B1 RNA with A25U, G26U, A27C, C28G, A30C
DNA 1: CAATCTGAATTCCGGTCTCCC
DNA 2: TGGTGGCTACGACGGGATT
B19: GGACUAG (DNA:RNA)
RNA: B1 RNA with A25G, U31G
DNA 1: CAATCTGAATTCCGGTCTCCC
DNA 2: TGGTGGCTACGACGGGATT
B20: ACCCGUU (DNA:RNA)
RNA: B1 RNA with G26C, A27C, U29G, A30U
DNA 1: CAATCTGAATTCCGGTCTCCC
DNA 2: TGGTGGCTACGACGGGATT
B21: AUGGCUC (DNA:RNA)
RNA: B1 RNA with G26U, A27G, C28G, U29C, A30U, U31C
DNA 1: CAATCTGAATTCCGGTCTCCC
DNA 2: TGGTGGCTACGACGGGATT
B22: UAUUUAA (DNA:RNA)
RNA: B1 RNA with A25U, G26A, A27U, C28U, U31A
DNA 1: CAATCTGAATTCCGGTCTCCC
DNA 2: TGGTGGCTACGACGGGATT
B23: AGCAGCG (DNA:RNA)
RNA: B1 RNA with A27C, C28A, U29G, A30C, U31G
DNA 1: CAATCTGAATTCCGGTCTCCC
DNA 2: TGGTGGCTACGACGGGATT
B24: GAUGGUU (DNA:RNA)
RNA: B1 RNA with A25G, G26A, A27U, C28G, U29G, A30U
DNA 1: CAATCTGAATTCCGGTCTCCC
DNA 2: TGGTGGCTACGACGGGATT
B25: GAAUGGU (DNA:RNA)
RNA: B1 RNA with A25G, G26A, C28U, U29G, A30G
DNA 1: CAATCTGAATTCCGGTCTCCC
DNA 2: TGGTGGCTACGACGGGATT
B26: CGAUGGC (DNA:RNA)
RNA: B1 RNA with A25C, C28U, U29G, A30G, U31C
DNA 1: CAATCTGAATTCCGGTCTCCC
DNA 2: TGGTGGCTACGACGGGATT
B27: GAUUGGC (DNA:RNA)
RNA: GGGAGACCGGAAUUCAGAUUGUCCGAUUGGCUUAAAUCCCGUCGUAGCCACCA
DNA 1: CAATCTGAATTCCGGTCTCCC
DNA 2: TGGTGGCTACGACGGGATT
B28: GGAUGGU (DNA:RNA)
RNA: B27 RNA with A26G, U27A, C31U
DNA 1: CAATCTGAATTCCGGTCTCCC
DNA 2: TGGTGGCTACGACGGGATT
B29: GAAUGGC (DNA:RNA)
RNA: B27 RNA with U27A
DNA 1: CAATCTGAATTCCGGTCTCCC
DNA 2: TGGTGGCTACGACGGGATT
B30: GAGAAAU (DNA:RNA)
RNA: B1 RNA with A25G, G26A, A27G, C28A, U29A
DNA 1: CAATCTGAATTCCGGTCTCCC
DNA 2: TGGTGGCTACGACGGGATT
B31: GAACCCG (DNA:RNA)
RNA: B1 RNA with A25G, G26A, U29C, A30C, U31G
DNA 1: CAATCTGAATTCCGGTCTCCC
DNA 2: TGGTGGCTACGACGGGATT

Biological target: T1, RBFOX1 RRM RbFoxmut (Fox-RRM*)
Assay: EMSA; HiTS-Eq, 1 nM pool, 10 min; buffer printed only for the single-RNA assays: 10 mM Tris pH 7.5, 150 mM NaCl, 3.4 mM EDTA, 0.001% NP-40, 30 C
Details: tags: His6 N-terminal (pET28a); label: 5' 32P
Outline: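 A pool of RNA with 7 randomized nucleotides, 5′-radiolabelled and with DNA-annealed flanks, was equilibrated at 1 nM for 10 min in 50 µL with purified RbFox RRM, wild type or mutant, across increasing protein concentrations. Free RNA was separated by 8% native PAGE, excised, reverse-transcribed, barcoded by PCR and sequenced. Relative association constants were obtained from read-count changes of each RNA species versus the control reaction and normalised to the cognate motif.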

Binder | binding signal
B1 | 0.0902 KA relative to UGCAUGU
B2 | 0.0841 KA relative to UGCAUGU
B3 | 0.0699 KA relative to UGCAUGU
B4 | 0.0842 KA relative to UGCAUGU
B5 | 0.72 KA relative to UGCAUGU
B6 | 0.261 KA relative to UGCAUGU
B7 | 0.325 KA relative to UGCAUGU
B8 | 0.419 KA relative to UGCAUGU
B9 | 0.0836 KA relative to UGCAUGU
B10 | 0.0639 KA relative to UGCAUGU
B11 | 0.541 KA relative to UGCAUGU
B12 | 0.21 KA relative to UGCAUGU
B13 | 0.129 KA relative to UGCAUGU
B14 | 0.724 KA relative to UGCAUGU
B15 | 0.125 KA relative to UGCAUGU
B16 | 0.123 KA relative to UGCAUGU

Binder | binding signal
B17 | 0.0698 KA relative to UGCAUGU
B18 | 0.0697 KA relative to UGCAUGU
B19 | 0.0756 KA relative to UGCAUGU
B20 | 0.0752 KA relative to UGCAUGU
B21 | 0.111 KA relative to UGCAUGU
B22 | 0.0892 KA relative to UGCAUGU
B23 | 0.113 KA relative to UGCAUGU
B24 | 0.0937 KA relative to UGCAUGU
B25 | 0.748 KA relative to UGCAUGU
B26 | 0.101 KA relative to UGCAUGU
B27 | 0.145 KA relative to UGCAUGU
B28 | 0.201 KA relative to UGCAUGU
B29 | 0.592 KA relative to UGCAUGU
B30 | 0.0893 KA relative to UGCAUGU
B31 | 0.0645 KA relative to UGCAUGU
